Screening data (PubChem)
gsp antagonist = qHTS for Antagonists of gsp, the Etiologic Mutation Responsible for Fibrous Dysplasia/McCune-Albright Syndrome: qHTS | gsp-mutant cells, cAMP HTRF, 30 min | Potency, µM (highest dose often 76.9 µM), most hits filed as inhibitors | 340,000 compounds, 0.4% hits; calls by dose curve; cell line not stated here;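 note: intracellular cAMP measured with PDE inhibitor Ro 20-1724 present during compound exposure; nearly all actives have a fitted effect of over 65% in size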
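Cells, 2000/well, grown 16–24 h in DMEM 10% FBS with 0.5 mg/ml G418, then compounds plus […] (300 uM addition stock), 30 min at 37C. cAMP read by HTRF (cAMP-d2 and anti-cAMP antibody-K in lysis buffer) after 30 min RT.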
gsp ag = qHTS for Agonist of gsp, the Etiologic Mutation Responsible for Fibrous Dysplasia/McCune-Albright Syndrome: qHTS. gsp mutant cells, cAMP HTRF, 30 min. Potency, µM (doses to about 76.9 µM), most hits filed as activators. 340,000 compounds, 0.13% hits. AID 624287, 2012; active = well fitted activation curve with a large enough effect; inconclusive = small, poorly fitted or top-dose-only effect, or another doubt; inactive = no such curve, though single readings can be large or run the other way; cell line not stated here;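 note: phosphodiesterase inhibitor Ro 20-1724 added with compounds to block cAMP breakdown; nearly all actives have a fitted effect of over 60% in size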
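Cells in DMEM/10% FBS with G418 were pretreated with compounds in DMSO plus […] (300 uM stock) for 30 min at 37C. cAMP was measured by HTRF (cAMP-d2 plus anti-cAMP antibody-K) after 30 min at room temperature.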
Akt phos inh = HTS Assay for Inhibitors of Akt Phophorylation: Primary Screen | Neuro2A IGF-stimulated pAkt S473 HTRF, 20 min; hits give low values | activity change, % for hits at 50 µM | 360,000 compounds, 0.32% hits; in the data active = activity change below about -80%; inconclusive = mostly about -51% to -80%
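Single-point screen (50 µM final compound) in Neuro2A cells stimulated 20 min with 6 nM IGF at 37 deg C. After lysis, Ser473-phosphorylated Akt read by HTRF (ex 330 nm, em 615/665 nm) as the 665/615 ratio.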
RXFP1 antagonist = qHTS Assay for Antagonists of the Relaxin Receptor RXFP1; Relaxin receptor 1 (Homo sapiens), Q9HBX9; HEK293-RXFP1, relaxin-stimulated cAMP HTRF, 30 min; hits give low values; activity change, negative = inhibition, % at 57.5 µM; 350,000 compounds, 0.59% hits;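 active = activity change of -60% or lower, but not beyond a set lower limit; inconclusive = change between -60% and -40%, or beyond the set limit; inactive = change above -40%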
Target sequence (Q9HBX9 whole entry, looked up): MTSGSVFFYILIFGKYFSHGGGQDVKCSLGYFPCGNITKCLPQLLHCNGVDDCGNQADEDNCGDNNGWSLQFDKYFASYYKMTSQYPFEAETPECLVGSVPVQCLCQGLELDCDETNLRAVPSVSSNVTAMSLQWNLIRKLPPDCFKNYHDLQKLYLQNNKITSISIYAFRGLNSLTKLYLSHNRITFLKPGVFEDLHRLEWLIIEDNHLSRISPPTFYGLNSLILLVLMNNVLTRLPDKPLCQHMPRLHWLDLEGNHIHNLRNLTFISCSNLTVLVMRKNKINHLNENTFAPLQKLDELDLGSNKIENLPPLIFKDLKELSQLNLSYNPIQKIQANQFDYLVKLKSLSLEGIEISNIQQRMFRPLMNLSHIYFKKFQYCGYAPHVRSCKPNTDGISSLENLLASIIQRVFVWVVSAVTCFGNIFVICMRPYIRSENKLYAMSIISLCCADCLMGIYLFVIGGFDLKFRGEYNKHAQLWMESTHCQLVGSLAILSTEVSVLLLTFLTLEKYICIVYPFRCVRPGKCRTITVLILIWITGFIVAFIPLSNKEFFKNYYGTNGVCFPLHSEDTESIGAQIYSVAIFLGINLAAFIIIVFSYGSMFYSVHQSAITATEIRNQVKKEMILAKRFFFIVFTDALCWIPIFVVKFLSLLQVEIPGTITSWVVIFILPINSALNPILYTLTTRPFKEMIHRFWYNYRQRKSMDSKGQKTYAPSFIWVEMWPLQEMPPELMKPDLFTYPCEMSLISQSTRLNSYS
RXFP1 agonist = qHTS Assay for Agonists of the Relaxin Receptor RXFP1; Potency, µM (titrated, usually from 57.5 µM), actives largely listed as activators; 370,000 compounds, 0.3% hits; AID 2676, 2010; Relaxin receptor 1 (Homo sapiens), Q9HBX9; HEK293T-RXFP1 cAMP TR-FRET, 30 min; response scale: percent of porcine relaxin response, buffer zero; active = well fitted activation curve with a large enough effect; inconclusive = small, poorly fitted or top-dose-only effect; note: nearly all actives have a fitted effect of over 60% in size
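cAMP rise read by TR-FRET after 30 min, 37C compound exposure (up to 58 uM) in RXFP1-transfected HEK293 cells with Ro 20174 present. EC50 from Hill-equation fits, with 29 nM porcine relaxin as 100% and buffer as basal.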
Hits are given with their value; – = inactive; ? = inconclusive; · = not tested or not shown; [ ] = another dose, or the depositor's remark. Hits are enriched below; roughly 1.3% of the tested compounds scored in any of these assays.

SMILES | gsp antagonist | gsp ag | Akt phos inh | RXFP1 antagonist | RXFP1 agonist
CCc1cc2c(=O)n(-c3ccccc3)c(SCC(N)=O)nc2s1 | 7.1µM | – | – | – | –
CC1(C)N([O-])C(c2ccccc2)=C[N+](=O)C1(C)C | – | – | – | – | –
O=C(Nc1ccccc1)N1CCc2c([nH]c3ccccc23)C1C(F)(F)F (stereo not given) | – | – | – | – | –
COc1ccccc1N1CCN(C(=O)CCCn2c(=S)[nH]c3ccccc3c2=O)CC1 | · | – | – | -65 | ·
Cc1ccc2[nH]c(=O)c3cc(C(=O)NCc4cccc(Cl)c4)sc3c2c1 | · | · | · | · | –
CCN(CC)CCCCN1c2ccccc2Sc2ccccc21 | – | ? | – | -63 | –
CCc1ccc(-n2c(=O)c3cccnc3n2CC(=O)N(CC)c2cccc(C)c2)cc1 | · | · | · | – | –
CC1CCN(N=Nc2nc3c([nH]2)c(=O)n(C)c(=O)n3C)CC1 | – | 13µM | – | – | ·
CCc1ccc(NC(=O)C2CCN(S(=O)(=O)c3c(C)noc3/C=C/c3cccs3)CC2)cc1 | · | · | · | – | –
CCOC(=O)c1ccc(CC(=O)c2ccc(O)cc2O)o1 | 8.9µM | – | – | – | –
CCn1cc(C(=O)NC(C)C23CC4CC(CC(C4)C2)C3)cn1 (stereo not given) | – | –[15.4 µM] | – | – | –
COc1cc(OC)c(NC(=O)c2ccc3nc(C(C)C)oc3c2)cc1Cl | · | · | · | – | –
Cc1onc(-c2c(F)cccc2Cl)c1C(=O)NCc1ccccn1 | – | – | -108.6% | – | –
CCCOc1ccc2c(c1)CC[C@@H]1[C@@H]2CC[C@]2(C)C(OC)CC[C@@H]12 (stereo not given in full) | · | · | · | – | ·
COc1ccc2[nH]c(S(=O)Cc3ncc(C)c(OC)c3C)nc2n1 (stereo not given) | · | · | · | – | ·
Cc1ccc2c(Sc3ccc(Cl)cc3)c(C(=O)N3CCCCC3)[nH]c2c1 | · | · | · | – | –
Cc1cc(C)n(-c2nnc(Cl)c3ccccc23)n1 | – | – | – | – | –
CO/N=C(\C(=O)N[C@@H]1C(=O)N2C(C(=O)OCOC(=O)C(C)(C)C)=C(C)CS[C@H]12)c1csc(N)n1 | · | · | · | – | ·
Oc1ccc(Nc2nc(-c3ccccc3)nc3ccccc23)cc1 | – | –[15.4 µM] | – | -76.6 | –
N#Cc1nc(Cc2cccc3ccccc23)oc1NCc1ccc(F)cc1 | – | – | -108% | – | –
Cc1ccc(S(=O)(=O)N2CCOCC2)cc1NC(=O)CSc1ccc(Cl)cc1 | – | – | – | – | –
CCSc1nnc(NC(=O)c2ccco2)s1 | – | ? | -112% | – | –
N#C/C(=C\c1ccccc1)C(=O)NCc1ccc(F)cc1 | – | – | – | -65 | –
COc1cccc(C(=O)Nc2ccc3nc(SCC(=O)N4CCOCC4)sc3c2)c1 | · | · | · | -96 | –
CCCCC(=O)Nc1nc(C)c(C(C)=O)s1 | – | ? | – | · | –
SMILES | gsp antagonist | gsp ag | Akt phos inh | RXFP1 antagonist | RXFP1 agonist
O=C(Nc1ccc2nc(SCC(=O)N3CCOCC3)sc2c1)c1cccc(Br)c1 | · | · | · | -98 | –
Fc1ccc(C(c2ccc(F)cc2)N2CCNCC2)cc1 | · | · | · | – | ·
CCCNS(=O)(=O)c1ccc(OCC(=O)NCc2ccc3c(c2)OCO3)cc1 | – | – | -102% | – | –
O=C1CC(c2ccc(Br)cc2)c2c(ccc3ccccc23)N1 (stereo not given) | · | · | · | ? | –
Cc1nn2c(=O)cc(COC(=O)c3ccc(NC(=O)c4cccc(Br)c4)cc3)nc2s1 | · | · | · | – | –
CCOc1ccccc1C(=O)Nc1ccc(S(=O)(=O)Nc2cc(OC)nc(OC)n2)cc1 | – | 20µM | – | – | ?
COc1ccc(S(=O)(=O)NCCc2c[nH]c3ccc(C)cc23)cc1 | 32µM | ? | – | – | –
COc1ccccc1C1CCN(c2cc(O)ccc2[N+](=O)[O-])CC1 | 32µM | –[15.4 µM] | – | – | –
CCOCCCNC(=O)c1ccc2c(c1)ncn2C1CCCC1 | – | – | – | – | –
